Bioassay records from PubChem.
Only some compounds are listed: those with a hit (about 1.8% of all), similar ones and a draw of the others.
Tb PGK inh: qHTS Assay to Find Inhibitors of Phosphoglycerate Kinase. PGK/GAPDH coupled, Kinase-Glo luminescence, 60 min. Potency, µM (top dose mostly 57.5 µM), most hits filed as inhibitors. 380,000 tested, 0.043% active. AID 602233, 2012; further: nearly all actives have a fitted effect of over 60% in size
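Recombinant glycosomal PGK reaction used 1,3-bisphosphoglycerate generated in-well by GAPDH (100nM final) in 100mM TEA pH 7.6, 5mM MgCl2, 0.01% Tween-20. After 60 minutes at room temperature, ATP was read by Kinase-Glo Plus luminescence end-point.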
Pin1 inh: qHTS Assay to Find Inhibitors of Pin1; Potency, µM (doses to about 115 µM), actives largely listed as inhibitors; 390,000 tested, 0.009% active; Peptidyl-prolyl cis-trans isomerase NIMA-interacting 1 (Homo sapiens), Q13526; Pin1 FP peptide displacement, HiFluor488, 10 min; active means well fitted inhibition curve with a large enough effect in the polarisation, with a control signal flat, not every such curve was filed as active; inconclusive means small, poorly fitted or top-dose-only effect, or effect the other way, or a change in a side signal; inactive means no such curve, though single readings can be large or run the other way; the % refers to the polarisation
Target sequence (Q13526 whole entry, looked up): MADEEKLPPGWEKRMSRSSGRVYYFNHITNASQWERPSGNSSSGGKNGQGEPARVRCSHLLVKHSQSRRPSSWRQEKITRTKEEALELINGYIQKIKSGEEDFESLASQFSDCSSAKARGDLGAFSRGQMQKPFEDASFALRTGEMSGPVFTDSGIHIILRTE
GLP-1R inv ag: qHTS of GLP-1 Receptor Inverse Agonists (Inhibition Mode) | HEK293 GLP-1R CRE-luciferase, luminescence, 24 h; GLP-1R form is constitutively active | 410,000 tested, 1.6% active | AID 624417, 2012 | Glucagon-like peptide 1 receptor (Homo sapiens), P43220 | Potency, µM (doses to about 38.3 µM), usual class: inhibitors; further: nearly all actives have a fitted effect of over 55% in size
Target sequence (P43220 whole entry, looked up): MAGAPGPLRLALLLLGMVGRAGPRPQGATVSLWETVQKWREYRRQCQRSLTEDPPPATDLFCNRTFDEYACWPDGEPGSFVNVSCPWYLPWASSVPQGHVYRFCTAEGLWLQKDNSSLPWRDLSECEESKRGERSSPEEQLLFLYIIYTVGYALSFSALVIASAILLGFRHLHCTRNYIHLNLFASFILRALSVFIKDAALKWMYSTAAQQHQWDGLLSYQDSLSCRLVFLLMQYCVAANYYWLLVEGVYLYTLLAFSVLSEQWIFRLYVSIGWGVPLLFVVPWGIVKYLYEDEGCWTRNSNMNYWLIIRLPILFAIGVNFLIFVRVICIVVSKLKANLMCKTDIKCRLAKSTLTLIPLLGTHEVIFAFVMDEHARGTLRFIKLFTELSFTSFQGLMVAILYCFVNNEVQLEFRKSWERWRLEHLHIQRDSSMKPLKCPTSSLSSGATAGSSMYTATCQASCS
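HEK293 cells stably co-expressing constitutively active GLP-1R and a cAMP-responsive luciferase reporter were seeded in DMEM with 10% Nu serum, given compounds after 12 h, and incubated 24 h at 37 deg C. Luminescence was then read.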
GLP1R ag: qHTS of GLP-1 Receptor Agonists | Glucagon-like peptide 1 receptor (Homo sapiens), P43220 | Potency, µM (titrated, usually from 45.6 µM), actives largely listed as activators | AID 624172, 2012 | 380,000 tested, 0.007% active | HEK293 GLP-1R CRE-luciferase, luminescence, 4-6 h; cells express a hypersensitive GLP-1R form
Tb PFK block: qHTS Assay to Find Inhibitors of T. brucei phosphofructokinase; ATP-dependent 6-phosphofructokinase (Trypanosoma brucei brucei), O15648; T. brucei PFK, ADP-Glo luminescence; Potency, µM (doses to about 57.5 µM), usual class: inhibitors; 330,000 tested, 0.17% active; AID 485367, 2010; further: nearly all actives have a fitted effect of over 60% in size
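Luminescent ADP detection (ADP-Glo, two-step: ATP depletion then ADP-to-ATP conversion for luciferase) reported PFK activity after 45 min room-temperature reaction of 1.25 nM enzyme with 0.5 mM F6P and 0.1 mM ATP at pH 8.0.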
HEK293 tox: qHTS of GLP-1 Receptor Inverse Agonists: Cytotox Screen | 410,000 tested, 0.13% active | HEK293 cAMP-luciferase reporter cells, luminescence, 24 h | Potency, µM (highest dose often 38.3 µM), usual class: inhibitors | AID 624418, 2012;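 further: loss of luciferase light is scored as toxicity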
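Here, cytotoxicity is scored as loss of luminescence. The MLSMR collection was tested on cells seeded in medium containing 10% Nu serum, with a 24 hr compound exposure preceded by 12 hours of culture.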
Of the large screens only hits and unclear results are named; the others gave an inactive call. Unless noted, the call rests on the fitted dose curve; in most records, active means well fitted curve in the direction sought with a large enough effect; inconclusive means small, poorly fitted or top-dose-only effect, or another doubt; inactive means no such curve, though single readings can be large; an effect the other way counts as inactive or inconclusive.

COc1cccc(NC(=O)C2(C)CCN2Cc2cccc(OC)c2F)c1 (stereo not given)	GLP-1R inv ag inconclusive (no result: Tb PGK inh, Pin1 inh, Tb PFK block)
CC(C)CC(=O)NC(NC(=S)Nc1cccc2cccnc12)C(Cl)(Cl)Cl (stereo not given)	GLP-1R inv ag 7.94µM
COc1ccccc1OCC(=O)/C=C1/N(C)c2ccccc2C1(C)C	Pin1 inh inconclusive, GLP-1R inv ag 10µM
COc1cc2ncnc(N(C)Cc3cccs3)c2cc1-c1ccc2c(c1)OCO2	none (no result: Tb PGK inh, GLP-1R inv ag, GLP1R ag, Tb PFK block, HEK293 tox)
Cc1nc(-c2ccc(Cl)cc2)sc1CCNC(=O)C(=O)Nc1ccc2c(c1)OCO2	none (no result: GLP1R ag, Tb PFK block)
COc1ccccc1N(C)S(=O)(=O)c1ccc(C(=O)OCC(=O)N(C)c2ccccc2)cc1	GLP-1R inv ag 3.2µM
CC1Cc2cc(S(=O)(=O)NCc3ccc(N(C)C)cc3)ccc2N1C(=O)C1CCC1 (stereo not given)	none (no result: GLP1R ag, Tb PFK block)
CCN(CC)S(=O)(=O)c1cccc(NC(=O)CCNC(=O)c2ccc([N+](=O)[O-])cc2)c1	none
CCN(CC)CCNC(=O)CCc1c(C)nc2c(c(C)nn2-c2ccc(C)c(C)c2)c1C	GLP-1R inv ag 3.98µM, HEK293 tox inconclusive
Cc1cc(N2CCCCC2C)nc(-c2ccccc2O)n1 (stereo not given)	GLP-1R inv ag 11µM
COC(=O)c1ccccc1S(=O)(=O)Nc1cc(=O)c2ccccc2[nH]1	none (no result: Tb PGK inh, GLP-1R inv ag, GLP1R ag, Tb PFK block, HEK293 tox)
COc1ccc(NC(=O)CN2C(=O)C(c3ccc(C)cc3)=NC23CCCCCC3)cc1Cl	GLP-1R inv ag 11.2µM (no result: Tb PGK inh, GLP1R ag, Tb PFK block)
O=C(Nc1ccc(NC(=O)N2CCN(c3ccccc3O)CC2)cc1)N1CCN(c2ccccc2O)CC1	GLP-1R inv ag 5µM
COc1ccccc1NS(=O)(=O)c1ccc2c(c1)CCC(=O)N2	none (no result: Tb PGK inh, GLP-1R inv ag, GLP1R ag, Tb PFK block, HEK293 tox)
COc1ccc(NC(=O)c2cnn(-c3ccccc3)c2C)cc1	GLP-1R inv ag 7.94µM
CCCCCCSc1ccc([C@H]2N[C@@](C)(C(=O)OC)[C@H]3C(=O)N(CC)C(=O)[C@@H]23)cc1	GLP-1R inv ag 10µM
NC(=O)C1CCN(c2ncc(-c3ccc4c(c3)OCCCO4)s2)CC1	none (no result: Tb PGK inh, GLP-1R inv ag, GLP1R ag, Tb PFK block, HEK293 tox)
COc1ccc(-c2nc3sc(CCNC(=O)c4cc(Cl)ccc4OC)c(C)n3n2)cc1	GLP-1R inv ag inconclusive (no result: Tb PFK block)
CCN(CC)CCNC(=O)c1c(O)c2cccc3c2n(c1=O)CCC3	GLP-1R inv ag 4.47µM, HEK293 tox inconclusive
O=C(NCc1cccs1)Nc1cc(Cl)ccc1Cl	GLP-1R inv ag inconclusive, HEK293 tox 10µM
Cc1ccc(NC(=O)Nc2cc(C(F)(F)F)c[nH]c2=O)cc1	GLP-1R inv ag 10µM
CC[n+]1c(-c2ccccc2)csc1Nc1c(C)n(C)n(-c2ccccc2)c1=O	GLP-1R inv ag inconclusive
Cc1cc(C)c(Cn2c(=O)n(CCCCCC(=O)NCc3ccc4c(c3)OCO4)c(=O)c3sccc32)c(C)c1	none (no result: GLP1R ag, Tb PFK block)
CCc1cccc(CC)c1NC(=O)Cc1csc(C)n1	none (no result: GLP1R ag, Tb PFK block)
COc1ccc(CNC(=O)c2nc(SCc3ccccc3F)ncc2Cl)cc1	GLP-1R inv ag inconclusive (no result: GLP1R ag, Tb PFK block)
Cc1ccc(C2CN(c3ccccc3)CC2C(=O)c2ccc(F)cc2)cc1 (stereo not given)	GLP-1R inv ag 10µM
COc1ccc(NC(=O)CN(C)C(=O)c2cn(-c3ccccc3)nc2-c2cccs2)cc1	GLP-1R inv ag 11.2µM
CCc1ccc(-c2nc(CS(=O)CC(=O)NCCN3CCCCCC3)c(C)o2)cc1 (stereo not given)	GLP-1R inv ag 11µM
CC(=O)/C(N=Nc1nc2c([nH]1)c(=O)n(C)c(=O)n2C)=C(\C)O	Pin1 inh inconclusive, GLP1R ag 13µM
COc1cccc(CNC(=O)CN2C(=O)CCn3nc(-c4cn(C)c5ccccc45)cc32)c1OC	none (no result: GLP1R ag, Tb PFK block)
OCC1(Cc2ccccc2F)CCCN(CC2CCCCC2)C1 (stereo not given)	GLP-1R inv ag inconclusive
Cc1nc2c(C)c(C)c(C)c(C)c2nc1C	none
CC(=O)N(c1ccccc1)C1CC(C)N(C(=O)c2ccccc2)c2ccccc21 (stereo not given)	none
COCc1ccc(C(=O)NC2CCCc3c2cnn3-c2cc(C)cc(C)c2)s1 (stereo not given)	GLP-1R inv ag 7.08µM
O=C(Cc1ccc(NC(=O)N2CCCCc3ccccc32)cc1)Nc1ccccc1Br	GLP-1R inv ag 3.2µM (no result: GLP1R ag, Tb PFK block)
CCc1ccccc1NC(=O)/C(=C/c1ccco1)c1ccccc1	GLP-1R inv ag 7.1µM
OCCn1c(-c2ccc(F)cc2)csc1=Nc1ccccc1	GLP-1R inv ag inconclusive
N#CC(C#N)=C(Nc1ccc(F)cc1)SCc1cccc(Br)c1	GLP-1R inv ag 2µM
O=c1c2ccccc2nc2sc(NCc3ccccc3)nn12	none (no result: Tb PGK inh, GLP-1R inv ag, GLP1R ag, Tb PFK block, HEK293 tox)
Cc1ccc(NC(=O)CN2C(=O)S/C(=C/c3ccc(-c4cccc(C(=O)O)c4)o3)C2=O)cc1	Tb PGK inh 10µM, Pin1 inh inconclusive, Tb PFK block inconclusive
COc1ccc(C2=Nc3ccccc3N(C(=O)c3ccc(C(F)(F)F)cc3)C2C(=O)NCc2ccccc2)cc1 (stereo not given)	GLP-1R inv ag 6.3µM (no result: Tb PGK inh, Pin1 inh, GLP1R ag, Tb PFK block)
Cc1ccc(-c2nc3c(cnn3-c3ccccc3)c(=O)n2-c2cccc(Cl)c2)cc1	GLP-1R inv ag 4.5µM (no result: GLP1R ag, Tb PFK block)
N#CNc1nc(O)cc(=O)[nH]1	Tb PGK inh 28µM
CCC(=O)Oc1c(S(=O)(=O)c2ccc(C)cc2)c(C)nn1C(C)(C)C	GLP-1R inv ag inconclusive, HEK293 tox inconclusive
COc1ccc(CN2CCC(Oc3cc(C(=O)NC4CC4)ccc3OC)CC2)c(O)c1	GLP-1R inv ag inconclusive
O=C(Nc1cc(Cl)ccc1N1CCCCC1)c1cccs1	none
CCn1nc(C)c(/C=N/NC(=S)Nc2ccc(Cl)cc2Cl)c1C	GLP-1R inv ag 3.98µM, HEK293 tox inconclusive
CCc1c(C#N)c(SCc2c(C)noc2C)nc2c1C(=O)CC(C)(C)C2	GLP-1R inv ag 8.91µM
COCc1nc2ccccc2n1Cc1ccc(C(C)(C)C)cc1	Pin1 inh inconclusive, GLP-1R inv ag inconclusive (no result: GLP1R ag, Tb PFK block)
